# In all, about 65,000 compounds went through this assay and about 2,100 (3.2%) showed an effect of 50% or more. The median lay at about -52%. The list comes from a sample in which strong results are over-represented; it also holds similar structures and randomly drawn compounds.
# Test system: Plasmodium falciparum
# Test: Screen against P. falciparum Asexual Blood Stage (ABS), at 5uM
# Assay type: functional, Dd2
# Conditions: tested at 5 uM
row,Structure (SMILES),INHIBITION [%]
1,Fc1cccc(-n2ccc(CN3CCCCC3Cn3cncn3)n2)c1 (configuration not stated),-44.8
2,CN1CCCC1CNC(=O)CCCOc1cccc(F)c1 (configuration not stated),35.7
3,CS(=O)(=O)N1Cc2cnn(CC3CC3)c2C(COCC2CC2)C1 (configuration not stated),-13.5
4,CN1CC2(CCN(Cc3ccoc3)CC2)COc2ccccc2S1(=O)=O,61.9
5,Cc1cccnc1C(Cc1ccsc1)NC(=O)Cn1cccnc1=O (configuration not stated),4.78
6,O=C(c1ccncc1)N1CCC2(CC1)CCN(C(=O)c1cccnc1)C2,-57.2
7,COCCOc1ccc(CNc2nc3ccccc3nc2N)cn1,-49.5
8,O=C(CCN1CCOC(C(F)(F)F)C1)NCc1cccc(Cl)c1 (configuration not stated),-53.515
9,CCOC(=O)N1CCN(C(=O)c2cc(OCC)c3ccoc3c2)CC1,-79
10,CCN1CC(C(=O)NCCOc2ccc3c(c2)OCO3)CC1=O (configuration not stated),-196
11,N#Cc1cc(C#N)c(SCCC(=O)Nc2ccc(F)cc2)nc1N,13.7
12,Cc1nc(COC[C@@H]2CCC[C@@]23CNCCO3)cs1,47.5
13,COC(=O)NCC(=O)NCC1(c2c(F)cccc2F)CCCC1,69.7
14,COc1ccc(CN2C[C@@H]3CN(Cc4ccncc4)C[C@@H]3C2=O)cc1,-48
15,Cc1csc(CNC(=O)NCC(O)c2ccc(F)cc2)n1 (configuration not stated),-12.9
16,Cn1cc(C(=O)NCc2cn3c(n2)CN(C2CCOCC2)CC3)cn1,-26.8
17,COc1c(CNC2CCc3ccccc32)c(C(C)C)nn1C (configuration not stated),62.5
18,Cc1ccc(CN2CCC3(CC2)NC(=O)CC3c2ccccc2)s1 (configuration not stated),53.7
19,Cc1ccc(CN2C[C@@H]3CCCO[C@@H]3[C@H](N(C)Cc3ccco3)C2)o1,39.7
20,Cc1noc(C)c1-c1n[nH]c2c1CN(S(=O)(=O)c1cccs1)CC2,-24.2
21,CN(C)C(=O)CN1C[C@H]2CC[C@@H](C1)N(C/C=C/c1ccc(F)cc1)C2,43.5
22,CC(C)n1nc(Cn2cccc2)c2c1CN(Cc1ccoc1)C2,-92.6
23,Cc1cc(-c2cnc(N3CCNC(=O)C3)nc2-c2ccncc2)on1,-43.2
24,CCC(C)Oc1ccc(CNCCNC(C)=O)cc1Cl (configuration not stated),-29.5
25,COC(=O)NCC(=O)NC(c1ccc(Cl)cc1)C(F)(F)F (configuration not stated),38
26,COCCOCC(=O)Nc1ccc(F)cc1C,-33.5

row,Structure (SMILES),INHIBITION [%]
1,Cc1cnn(CCNCc2csc(-c3cccs3)n2)c1,-51.7
2,CN(C)CCCn1ccc(-c2cccc(-c3ccccn3)c2)n1,61
3,Cc1ccc(C(=O)N2Cc3ccccc3OC3(CCOCC3)C2)cn1,-43.5
4,CC(C(=O)Nc1ccc(N2CCOCC2)nc1)n1cncn1 (configuration not stated),-27
5,Cc1cc(F)cc(S(=O)(=O)NCCCN2CCC(O)CC2)c1,-34.8
6,CCc1cc(C(=O)N2CCCC(Cc3ccc(NC)nn3)C2)on1 (configuration not stated),-89.6
7,CC(C)N1CCC(N2CCC(C(=O)N(C)C)CC2)CC1,-45.6
8,CCn1ncnc1CN1CCc2[nH]cnc2C1Cc1ccccc1 (configuration not stated),-61.6
9,Cc1ccc(C(=O)NC2CCN(C(=O)Nc3ccncc3)CC2)o1,-195
10,CCn1ncc2c1CCCC2NCc1cccc2c1OCO2 (configuration not stated),-116
11,COC(=O)C(c1cc(F)ccc1F)N(C)C(=O)c1cnc(C)cn1 (configuration not stated),-85.1
12,CNC(=O)CN1CCOCC12CCN(C(=O)c1ccc(C)cc1)CC2,-78
13,COCCc1noc(C2CCCN(c3ncnc4c3CCC4)C2)n1 (configuration not stated),-100
14,Cc1ccc2c(c1)OC(C)(C)CC2NC(=O)C1CCN(C)CC1 (configuration not stated),30.2
15,Fc1ccc(CNCC2OCCc3cn(CC4CC4)nc32)cc1 (configuration not stated),68.9
16,CN(Cc1ccncc1)Cc1nccn1Cc1ccccc1,-37.9
17,CCC1CCC(NCCN2CCOCC2)CC1 (configuration not stated),5.69
18,Cn1cc(NC(=O)N2CCC(OCc3ccccc3)CC2)ccc1=O,43.6
19,CCOCC(O)CN1CCN(C(=O)c2ccc(OC)cc2)CC1 (configuration not stated),-24.3
20,COCC1COCCC12CCN(S(=O)(=O)c1ccc(C)cc1)CC2 (configuration not stated),-71.5
21,Cc1ccsc1CN(c1nc(CCN)nc2ccccc12)C1CC1,51.4
22,Cc1ccc(C(=O)N(C)CCCc2cnn(C)c2)cc1N1CCNC1=O,-86.4
23,Cn1ccnc1CNC[C@H]1Cn2cc(-c3ccccc3)nc2CO1,56.4
24,COCc1ccccc1CNCc1c(C(C)C)nn(C)c1N(C)C,59.4
25,Cc1c(Cl)cccc1S(=O)(=O)N1CCC(S(=O)(=O)c2nncn2C)CC1,-68.7
26,Cc1nccn1CC1CCCN1S(=O)(=O)Cc1cccc(F)c1 (configuration not stated),-54
